Measured values: the supplement of paper PMC9023506
Where a name gives a salt, the structure may show the parent alone.

These compounds were tested on Danio rerio larvae (5 dpf) (assay: activity during period 15 (no stimuli), difference vs DMSO (percentage points (treated minus DMSO)); higher = more of the behaviour than the DMSO vehicle control). Settings: 10 µM; exposure time: 3 h pre-incubation + 3 h imaging.
Description: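 5-dpf wild-type zebrafish larvae were imaged in 96-well plates. They were treated with 190 Tocris FDA-approved drugs at 10 µM (1 µl/ml DMSO) for 3 h before and 3 h during imaging at 28.5 °C, 48 larvae per drug. Automated image analysis gave % time moving and optomotor responses. Values are drug group mean minus DMSO vehicle mean (n=844), in percentage points, for 10 behaviours.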

| SMILES | activity during period 15 |
| --- | --- |
| Nc1nc2[nH]cc(CCc3ccc(C(=O)N[C@@H](CCC(=O)O)C(=O)O)cc3)c2c(=O)[nH]1 [Pemetrexed] | 1.39 |
| CN(CCOc1ccc(CC2SC(=O)NC2=O)cc1)c1ccccn1 (stereo not given) [Rosiglitazone] | 7.42 |
| CCOc1nc2cccc(C(=O)O)c2n1Cc1ccc(-c2ccccc2-c2noc(=O)[nH]2)cc1 [Azilsartan] | 3.86 |
| COc1c(C)c2c(c(O)c1C/C=C(\C)CCC(=O)O)C(=O)OC2 [Mycophenolic acid] | 9.46 |
| Cc1c(-c2ccc(O)cc2)n(Cc2ccc(OCCN3CCCCCC3)cc2)c2ccc(O)cc12 [Bazedoxifene acetate] | -15.7 |
| CCCN(CCC)S(=O)(=O)c1ccc(C(=O)O)cc1 [Probenecid] | -4.09 |
| CCN(Cc1ccncc1)C(=O)C(CO)c1ccccc1 (stereo not given) [Tropicamide] | 6.31 |
| Cc1ccc(O)c([C@H](CCN(C(C)C)C(C)C)c2ccccc2)c1 [Tolterodine L-tartrate] | 13.9 |
| CCOC(=O)c1ncn2c1CN(C)C(=O)c1cc(F)ccc1-2 [Flumazenil] | 11.9 |
| CC(C)(C#N)c1cc(Cn2cncn2)cc(C(C)(C)C#N)c1 [Anastrozole] | 2.84 |
| Nc1nc(Cl)nc2c1ncn2[C@@H]1O[C@H](CO)[C@@H](O)[C@@H]1F [Clofarabine] | -4.3 |
| CC(C)[C@H]1CC[C@H](C(=O)N[C@H](Cc2ccccc2)C(=O)O)CC1 [Nateglinide] | -0.384 |
| CC(=O)NC[C@H]1CN(c2ccc(N3CCOCC3)c(F)c2)C(=O)O1 [Linezolid] | -1.07 |
| Clc1ccccc1C(c1ccccc1)(c1ccccc1)n1ccnc1 [Clotrimazole] | -30.5 |
| COc1ccc(C[C@@H](C)NC[C@H](O)c2ccc(O)c(NC=O)c2)cc1 [Arformoterol tartrate] | 46.5 |
| COc1ccccc1OCCNCC(O)COc1cccc2[nH]c3ccccc3c12 (stereo not given) [Carvedilol] | -6.43 |
| CCCN(CCc1cccs1)[C@H]1CCc2c(O)cccc2C1 [Rotigotine hydrochloride] | -35.4 |
| Nc1ccn([C@@H]2O[C@H](CO)[C@@H](O)C2(F)F)c(=O)n1 [Gemcitabine hydrochloride] | -1.53 |
| OCCN(CCO)c1nc(N2CCCCC2)c2nc(N(CCO)CCO)nc(N3CCCCC3)c2n1 [Dipyridamole] | -5.46 |
| COc1cc2nccc(Oc3ccc(NC(=O)C4(C(=O)Nc5ccc(F)cc5)CC4)cc3)c2cc1OC | 16.2 |

| SMILES | activity during period 15 |
| --- | --- |
| Nc1cccc2c1CN(C1CCC(=O)NC1=O)C2=O (stereo not given) [Lenalidomide] | 4.34 |
| CC#C[C@]1(O)CC[C@H]2[C@@H]3CCC4=CC(=O)CCC4=C3[C@@H](c3ccc(N(C)C)cc3)C[C@@]21C [Mifepristone] | -2.26 |
| OCCOCCN1CCN(C2=Nc3ccccc3Sc3ccccc32)CC1 [Quetiapine hemifumarate] | 16.8 |
| Cc1cn([C@H]2C=C[C@@H](CO)O2)c(=O)[nH]c1=O [Stavudine] | -0.445 |
| CC(C)c1nc(N(C)S(C)(=O)=O)nc(-c2ccc(F)cc2)c1/C=C/[C@@H](O)C[C@@H](O)CC(=O)O [Rosuvastatin calcium] | 15.5 |
| O=C(Nc1c(Cl)cncc1Cl)c1ccc(OC(F)F)c(OCC2CC2)c1 [Roflumilast] | -9.33 |
| CN1CC[C@@H](NC(=O)Nc2ccc(C#N)cc2)C[C@@H]1c1nc2ccccc2[nH]1 | -0.815 |
| CC(C)(C)NC(=O)[C@@H]1C[C@@H]2CCCC[C@@H]2CN1C[C@@H](O)[C@H](Cc1ccccc1)NC(=O)[C@H](CC(N)=O)NC(=O)c1ccc2ccccc2n1 [Saquinavir mesylate] | -12.8 |
| COCCc1ccc(OCC(O)CNC(C)C)cc1 (stereo not given) [Metoprolol tartrate] | 3.61 |
| CCC(=O)O[C@]1(C(=O)SCF)[C@H](C)C[C@H]2[C@@H]3C[C@H](F)C4=CC(=O)C=C[C@]4(C)[C@@]3(F)[C@@H](O)C[C@@]21C [Fluticasone propionate] | 8.18 |
| N[C@@H]1[C@H]2CN(c3nc4c(cc3F)c(=O)c(C(=O)O)cn4-c3ccc(F)cc3F)C[C@@H]12 [Trovafloxacin mesylate] | 2.91 |
| OC(c1cc(C(F)(F)F)nc2c(C(F)(F)F)cccc12)C1CCCCN1 (stereo not given) [Mefloquine hydrochloride] | -1.13 |
| CC(C)Nc1cccnc1N1CCN(C(=O)c2cc3cc(NS(C)(=O)=O)ccc3[nH]2)CC1 [Delavirdine mesylate] | -4.9 |
| C/C(O)=C(\C#N)C(=O)Nc1ccc(C(F)(F)F)cc1 [Teriflunomide] | 10.3 |
| N#Cc1ccc(C(c2ccc(C#N)cc2)n2cncn2)cc1 [Letrozole] | 0.514 |
| CN(C)CCc1c[nH]c2ccc(C[C@H]3COC(=O)N3)cc12 [Zolmitriptan] | 2.6 |
| Cc1cc(C2CCCCC2)n(O)c(=O)c1 [Ciclopirox] | 10.7 |
| CCc1c2c(nc3ccc(OC(=O)N4CCC(N5CCCCC5)CC4)cc13)-c1cc3c(c(=O)n1C2)COC(=O)[C@]3(O)CC | -8.3 |
| CN(C)CCC[C@@]1(c2ccc(F)cc2)OCc2cc(C#N)ccc21 [Escitalopram oxalate] | -18.3 |
| CCOC(=O)C1=C(COCCN)NC(C)=C(C(=O)OC)C1c1ccccc1Cl (stereo not given) [Amlodipine besylate] | 3.16 |
